# Experimental data published in ChEMBL document CHEMBL1157539, “Thousands of chemical starting points for antimalarial lead identification” (Nature, 2010).
# What was measured:
# Assay type in all cases: functional
# [1] = test system: Plasmodium falciparum; experiment: GSK_TCMDC: Inhibition of Plasmodium falciparum 3D7 in whole red blood cells, using parasite LDH activity as an index of growth. Test compounds present at 2uM
# [2] = test system: Plasmodium falciparum; experiment: GSK_TCMDC: Inhibition of Plasmodium falciparum Dd2 in whole red blood cells, using parasite LDH activity as an index of growth. Test compounds present at 2uM
# [3] = test system: HepG2; experiment: GSK_TCMDC: Percent inhibition of human HepG2 cell line. Test compounds present at 10uM.
Structure (SMILES),Inhibition [1],Inhibition [2],Inhibition [3]
CCCC1(NC[C@@H](O)[C@H](Cc2ccccc2)NC(=O)c2cc(NCC)cc(N3CCCCS3(=O)=O)c2)CC1.Cl,98%,98%,1%
Cc1nc(-c2ccc(-c3ccc(NC(=O)c4coc5ccc(N6CC(C)N(C)C(C)C6)cc45)cc3)c(C)c2)no1.Cl (stereo not given),96%,46%,21%
CC(C)(C)c1ccc(S(=O)(=O)Nc2ccccc2N2CCOCC2)cc1,90%,60%,11%
COc1cc(Cc2cnc(N)nc2N)cc(OCCCOc2ccccc2)c1OC,94%,2%,7%
CN1CCC(Oc2ccc(CN3CC[C@H](NC(=O)c4ccc(Cl)c(F)c4)C3)c3ccccc23)C1.O=C(O)C(F)(F)F (stereo not given in full),100%,65%,51%
O=C(Nc1ccc2c(ccn2C2CCCN(Cc3cc(F)cc(F)c3F)CC2)c1)c1ccco1 (stereo not given),89%,94%,7%
Nc1nccc2ccc(-c3cccnc3)cc12,97%,95%,9%
CC(=O)Nc1ccc(CN2CCC(NC(=O)c3ccc(-c4cccc(F)c4)s3)CC2)cc1.O=C(O)C(F)(F)F,96%,13%,6%
O=C(NCC1COc2ccccc2O1)c1cnc2c(c1)nc(-c1c[nH]c(-c3ccccc3)n1)n2CCSCc1c(F)cccc1Cl (stereo not given),95%,10%,6%
COc1ccc(-c2ccc(S(=O)(=O)Nc3cc4c(cc3OC(C)C)CCNCC4)cc2)cc1.Cl,86%,0%,16%
